Source: PubChem BioAssay AID651650 (Sanford-Burnham Center for Chemical Genomics, 2012)

These compounds were tested against Neuropilin-1 (Homo sapiens) (UniProt O14786) (assay: NRP-1 b1b2 CendR peptide binding inhibitors, dose response, biochemical, FP and AlphaScreen panel (AID 651650)). Conditions: NRP-1 b1b2 / RPARPAR peptide binding, FP or AlphaScreen; run 1, at 100 µM (top of the series).
Sequence of Neuropilin-1 (Homo sapiens) (O14786 whole entry, looked up): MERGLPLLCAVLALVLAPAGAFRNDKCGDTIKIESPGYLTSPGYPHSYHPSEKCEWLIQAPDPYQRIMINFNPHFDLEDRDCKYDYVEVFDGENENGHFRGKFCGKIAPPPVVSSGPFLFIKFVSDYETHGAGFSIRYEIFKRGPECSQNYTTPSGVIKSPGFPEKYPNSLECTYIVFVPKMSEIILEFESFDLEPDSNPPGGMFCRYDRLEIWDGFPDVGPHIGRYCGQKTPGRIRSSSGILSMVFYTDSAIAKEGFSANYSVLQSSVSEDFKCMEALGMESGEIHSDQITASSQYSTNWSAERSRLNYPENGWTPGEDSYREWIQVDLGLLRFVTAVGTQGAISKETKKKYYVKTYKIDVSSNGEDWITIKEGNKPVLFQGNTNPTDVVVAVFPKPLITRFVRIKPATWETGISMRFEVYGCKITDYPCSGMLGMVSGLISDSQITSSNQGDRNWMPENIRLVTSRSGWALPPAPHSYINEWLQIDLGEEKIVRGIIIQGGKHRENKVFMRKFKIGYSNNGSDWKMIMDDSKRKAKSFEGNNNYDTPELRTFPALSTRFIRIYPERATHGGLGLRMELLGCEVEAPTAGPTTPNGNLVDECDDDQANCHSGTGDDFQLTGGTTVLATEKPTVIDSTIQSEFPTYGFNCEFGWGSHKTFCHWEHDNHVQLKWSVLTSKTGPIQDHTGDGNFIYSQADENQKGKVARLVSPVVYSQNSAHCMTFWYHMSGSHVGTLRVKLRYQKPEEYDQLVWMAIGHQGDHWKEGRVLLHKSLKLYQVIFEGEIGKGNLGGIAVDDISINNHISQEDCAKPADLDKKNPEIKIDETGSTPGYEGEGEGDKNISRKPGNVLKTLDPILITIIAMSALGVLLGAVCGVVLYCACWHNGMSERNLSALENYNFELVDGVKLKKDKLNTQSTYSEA

SMILES | inhibition [%]
CCCCCCCN1C(Nc2ccccc2)=NC[C@@H]1Cc1ccccc1 | 24.7
O=S(=O)(c1ccccc1)c1nc(-c2ccc(F)cc2)oc1N1CCOCC1 | 24.8
Cn1c(=O)c2[nH]c(NCCCN3CCOCC3)nc2n(C)c1=O | 44.2
CC(=O)Nc1ccc2nc3c(=O)n(C)c(=O)n(C)c3nc2c1 | 84.8
CCn1c(SCC(=O)c2ccccc2)nnc1-c1cccs1 | 45.2
O=c1c2ccccc2nc2n1C(CSc1ccc(F)cc1)CS2 (stereo not given) | 101
COc1ccc(/C=N/NC(=O)c2ccccc2Cl)cc1CSc1nc2ccccc2s1 | 28.7
O=C(NNC(=O)c1ccccc1Cl)c1cccnc1 | 94
COC(=O)c1ccn(C(=O)c2ccc(Cl)cc2)n1 | 39.2
CC#CCN(Cc1ccco1)C(=O)C1CCC(=O)N(Cc2ccccc2F)C1 (stereo not given) | 24.4
CCOc1ccc(/C=C2/Sc3ccc(C(=O)NCC4CCCO4)cc3N(C)C2=O)cc1OC (stereo not given) | 77.7
O=C1CCCN1CCCNc1nc(NCc2cccs2)nc2ccsc12 | 81.3
Cc1ccnc(N2CCC(C(=O)Nc3ccc4c(c3)OCCO4)CC2)n1 | 41.7
NC(=S)NNC(=S)Nc1ccccc1 | 9.47
O=C(O)CCCC(=O)N1CCc2cc(S(=O)(=O)N3CCc4ccccc43)ccc21 | -2.42
Cc1ccc2c(c1)C(c1ccncc1)=NNC(c1ccc(F)cc1)=N2 | 36.3
Cc1cnc(C(=O)OCC(=O)Nc2sc3c(c2C#N)CCC3)cn1 | 44.2
COc1ccc2c(c1OC)CN1CCc3cc4c(cc3[C@@H]1[C@@H]2O)OCO4 | -3.65
CC1(c2ccccc2)CC(C)(C)n2c(O)c(C3=NC(=S)NC3=O)c3cccc1c32 (stereo not given) | 12.3
CC1CCN(C(=O)CSc2nncn2C)CC1 | 0.359
